What was measured:
Assay in all cases: DAPPL (digital affinity profiling via proximity ligation, sequencing); 10 mM Tris-HCl pH 7.5, 50 mM NaCl, 1 mM DTT, 4% glycerol, room temperature, 30 min; GST-TFs on glutathione beads, 16-mer random dsDNA library, 0.1% formaldehyde crosslink after washing; high values mean tight binding
[1] = biological target: T1, FLI1 (Homo sapiens, UniProt Q01543 1-452); conditions: protein: recombinant; tags: N-terminal GST; dsDNA, one strand shown
T1 sequence: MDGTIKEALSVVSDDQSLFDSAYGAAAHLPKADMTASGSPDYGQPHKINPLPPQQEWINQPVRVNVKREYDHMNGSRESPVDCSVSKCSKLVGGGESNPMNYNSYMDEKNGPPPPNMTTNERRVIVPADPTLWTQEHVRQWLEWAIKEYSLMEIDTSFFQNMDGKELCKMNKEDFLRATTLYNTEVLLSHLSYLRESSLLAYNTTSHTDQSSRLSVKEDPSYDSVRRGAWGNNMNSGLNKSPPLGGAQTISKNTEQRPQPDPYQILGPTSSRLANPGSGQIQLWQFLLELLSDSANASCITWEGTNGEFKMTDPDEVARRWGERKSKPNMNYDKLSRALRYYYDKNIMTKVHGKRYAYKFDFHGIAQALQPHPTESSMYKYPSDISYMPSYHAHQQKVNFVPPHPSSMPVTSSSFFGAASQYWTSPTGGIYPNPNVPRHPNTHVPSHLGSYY
In short: (§1)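 Binding signal is defined as a hexamer's read frequency for one factor over its frequency for the tag-only sample. To obtain reads, GST-fused human transcription factors were expressed in yeast, captured on glutathione beads, barcoded with DNA and pooled with that sample. Pools met 200 nmole of a 16-mer random double-stranded DNA library in Tris/NaCl/DTT/glycerol buffer for 30 min at room temperature before washing, 0.1% formaldehyde crosslinking, proximity ligation (BsaI/T4 ligase, 1 h, 37 °C), PCR and Illumina NextSeq500 sequencing.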

[2] = biological target: T2, ELK1 (Homo sapiens, UniProt P19419 1-428); conditions: protein: recombinant; tags: N-terminal GST; dsDNA, one strand shown
T2 sequence: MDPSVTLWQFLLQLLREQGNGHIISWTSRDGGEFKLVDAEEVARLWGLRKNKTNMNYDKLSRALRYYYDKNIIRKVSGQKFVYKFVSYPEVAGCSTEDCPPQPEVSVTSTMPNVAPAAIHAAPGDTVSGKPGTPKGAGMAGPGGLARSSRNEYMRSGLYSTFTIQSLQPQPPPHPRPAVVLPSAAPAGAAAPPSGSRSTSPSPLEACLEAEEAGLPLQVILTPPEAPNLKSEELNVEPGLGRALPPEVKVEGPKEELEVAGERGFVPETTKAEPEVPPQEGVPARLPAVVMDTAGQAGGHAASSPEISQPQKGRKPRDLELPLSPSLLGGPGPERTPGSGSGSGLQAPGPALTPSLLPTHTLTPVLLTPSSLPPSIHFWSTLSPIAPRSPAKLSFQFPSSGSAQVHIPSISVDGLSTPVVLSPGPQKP
In short: as §1

[3] = biological target: T3, GABPA (Homo sapiens, UniProt Q06546 1-454); conditions: protein: recombinant; tags: N-terminal GST; dsDNA, one strand shown
T3 sequence: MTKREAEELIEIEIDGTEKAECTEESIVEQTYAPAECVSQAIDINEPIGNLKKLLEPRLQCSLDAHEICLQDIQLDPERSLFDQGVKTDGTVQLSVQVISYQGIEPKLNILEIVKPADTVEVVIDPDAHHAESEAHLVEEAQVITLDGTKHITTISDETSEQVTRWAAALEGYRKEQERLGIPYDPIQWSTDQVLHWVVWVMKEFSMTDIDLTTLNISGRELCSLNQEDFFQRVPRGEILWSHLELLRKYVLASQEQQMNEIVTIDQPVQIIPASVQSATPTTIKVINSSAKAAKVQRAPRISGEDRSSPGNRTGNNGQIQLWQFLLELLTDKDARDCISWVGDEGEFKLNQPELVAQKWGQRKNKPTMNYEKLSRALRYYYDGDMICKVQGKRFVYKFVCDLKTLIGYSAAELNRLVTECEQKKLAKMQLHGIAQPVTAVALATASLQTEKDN
In short: as §1

[4] = biological target: T4, ERG (Homo sapiens, UniProt P11308 1-479); conditions: protein: recombinant; tags: N-terminal GST; dsDNA, one strand shown
T4 sequence: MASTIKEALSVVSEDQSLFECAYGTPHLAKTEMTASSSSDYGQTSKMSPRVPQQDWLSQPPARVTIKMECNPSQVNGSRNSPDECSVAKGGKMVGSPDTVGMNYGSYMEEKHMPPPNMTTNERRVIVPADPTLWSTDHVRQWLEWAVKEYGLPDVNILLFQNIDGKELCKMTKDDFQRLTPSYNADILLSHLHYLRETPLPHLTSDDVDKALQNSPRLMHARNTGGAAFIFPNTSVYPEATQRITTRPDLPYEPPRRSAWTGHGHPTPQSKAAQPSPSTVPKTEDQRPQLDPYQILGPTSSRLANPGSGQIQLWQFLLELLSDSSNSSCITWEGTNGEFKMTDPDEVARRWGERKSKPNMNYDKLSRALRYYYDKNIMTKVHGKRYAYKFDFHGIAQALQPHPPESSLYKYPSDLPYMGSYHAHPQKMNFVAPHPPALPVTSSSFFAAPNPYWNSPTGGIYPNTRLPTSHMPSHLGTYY
In short: as §1

[5] = biological target: ELF1 (Homo sapiens, UniProt P32519 1-619); conditions: protein: recombinant; tags: N-terminal GST; dsDNA, one strand shown
In short: as §1

[6] = biological target: T5, EHF (Homo sapiens, UniProt Q9NZC4 1-300); conditions: protein: recombinant; tags: N-terminal GST; dsDNA, one strand shown
T5 sequence: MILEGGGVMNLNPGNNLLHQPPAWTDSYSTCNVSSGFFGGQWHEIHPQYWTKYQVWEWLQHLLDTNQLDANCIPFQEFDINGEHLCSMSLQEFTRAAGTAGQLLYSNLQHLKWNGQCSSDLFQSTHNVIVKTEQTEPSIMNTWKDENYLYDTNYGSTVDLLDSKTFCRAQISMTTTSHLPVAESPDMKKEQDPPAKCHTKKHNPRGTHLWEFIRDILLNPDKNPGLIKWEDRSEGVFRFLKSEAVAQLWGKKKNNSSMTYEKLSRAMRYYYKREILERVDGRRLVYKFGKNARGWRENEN
In short: as §1

[7] = biological target: SPI1 (Homo sapiens, UniProt P17947 1-270); conditions: protein: recombinant; tags: N-terminal GST; dsDNA, one strand shown
In short: as §1

[8] = biological target: SPIB (Homo sapiens, UniProt Q01892 1-262); conditions: protein: recombinant; tags: N-terminal GST; dsDNA, one strand shown
In short: as §1

[9] = biological target: T6, ELK3 (Homo sapiens, UniProt P41970 1-407); conditions: protein: recombinant; tags: N-terminal GST; dsDNA, one strand shown
T6 sequence: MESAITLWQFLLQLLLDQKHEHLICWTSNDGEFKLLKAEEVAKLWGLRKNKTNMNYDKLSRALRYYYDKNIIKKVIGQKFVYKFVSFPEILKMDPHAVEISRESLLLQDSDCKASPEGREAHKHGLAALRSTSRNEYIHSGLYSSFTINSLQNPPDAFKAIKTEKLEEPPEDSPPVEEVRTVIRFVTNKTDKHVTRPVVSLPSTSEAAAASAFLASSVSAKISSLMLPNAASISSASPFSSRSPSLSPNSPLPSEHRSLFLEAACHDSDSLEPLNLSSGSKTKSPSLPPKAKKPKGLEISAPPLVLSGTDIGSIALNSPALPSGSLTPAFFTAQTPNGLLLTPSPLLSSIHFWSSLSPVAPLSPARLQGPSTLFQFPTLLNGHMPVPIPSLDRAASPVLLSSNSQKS
In short: as §1

[10] = biological target: T7, FEV (Homo sapiens, UniProt Q99581 1-238); conditions: protein: recombinant; tags: N-terminal GST; dsDNA, one strand shown
T7 sequence: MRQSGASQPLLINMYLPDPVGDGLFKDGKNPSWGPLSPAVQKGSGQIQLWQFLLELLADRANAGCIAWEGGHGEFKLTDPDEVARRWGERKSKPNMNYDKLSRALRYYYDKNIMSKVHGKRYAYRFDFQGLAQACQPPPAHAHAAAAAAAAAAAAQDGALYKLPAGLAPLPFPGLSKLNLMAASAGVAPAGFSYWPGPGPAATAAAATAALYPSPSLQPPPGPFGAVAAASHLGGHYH
In short: as §1

[11] = biological target: ETV5 (Homo sapiens, UniProt P41161 1-510); conditions: protein: recombinant; tags: N-terminal GST; dsDNA, one strand shown
In short: as §1

[12] = biological target: HSF1 (Homo sapiens, UniProt Q00613 1-529); conditions: protein: recombinant; tags: N-terminal GST; chain copies: 3; dsDNA, one strand shown
In short: as §1

[13] = biological target: T8, SPIC (Homo sapiens, UniProt Q8N5J4 1-248); conditions: protein: recombinant; tags: N-terminal GST; dsDNA, one strand shown
T8 sequence: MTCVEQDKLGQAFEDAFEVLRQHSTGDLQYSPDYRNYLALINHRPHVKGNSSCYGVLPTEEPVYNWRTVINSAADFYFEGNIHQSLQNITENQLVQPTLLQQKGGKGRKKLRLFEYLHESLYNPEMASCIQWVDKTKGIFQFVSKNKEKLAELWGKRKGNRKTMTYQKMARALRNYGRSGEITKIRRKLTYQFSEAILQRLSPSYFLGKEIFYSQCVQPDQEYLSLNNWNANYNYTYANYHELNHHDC
In short: as §1

[14] = biological target: ELF4 (Homo sapiens, UniProt Q99607 1-663); conditions: protein: recombinant; tags: N-terminal GST; dsDNA, one strand shown
In short: as §1

[15] = biological target: T9, ELK4 (Homo sapiens, UniProt P28324-2 1-405); conditions: protein: recombinant; tags: N-terminal GST; dsDNA, one strand shown
T9 sequence: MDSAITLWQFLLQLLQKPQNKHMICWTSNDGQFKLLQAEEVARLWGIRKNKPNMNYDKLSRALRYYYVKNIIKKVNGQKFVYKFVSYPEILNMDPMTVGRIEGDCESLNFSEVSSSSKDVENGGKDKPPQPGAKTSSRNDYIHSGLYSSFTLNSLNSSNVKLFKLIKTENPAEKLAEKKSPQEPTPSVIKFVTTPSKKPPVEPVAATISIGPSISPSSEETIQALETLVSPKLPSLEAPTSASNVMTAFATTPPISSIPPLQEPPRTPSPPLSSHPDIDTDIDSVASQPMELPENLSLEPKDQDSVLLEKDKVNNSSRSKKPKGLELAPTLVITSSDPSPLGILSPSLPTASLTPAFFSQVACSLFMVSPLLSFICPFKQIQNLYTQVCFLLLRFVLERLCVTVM
In short: as §1

[16] = biological target: T10, ETV2 (Homo sapiens, UniProt O00321 1-342); conditions: protein: recombinant; tags: N-terminal GST; dsDNA, one strand shown
T10 sequence: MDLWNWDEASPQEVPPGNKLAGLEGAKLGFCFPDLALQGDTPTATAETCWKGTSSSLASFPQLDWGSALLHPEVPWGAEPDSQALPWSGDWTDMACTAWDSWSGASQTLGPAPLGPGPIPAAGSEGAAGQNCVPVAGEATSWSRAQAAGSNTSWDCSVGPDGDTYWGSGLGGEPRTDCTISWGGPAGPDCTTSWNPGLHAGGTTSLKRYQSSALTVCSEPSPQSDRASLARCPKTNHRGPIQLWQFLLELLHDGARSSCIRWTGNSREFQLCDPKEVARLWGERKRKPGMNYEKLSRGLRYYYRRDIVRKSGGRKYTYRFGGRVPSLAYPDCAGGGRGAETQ
In short: as §1

[17] = biological target: T11, ELF3 (Homo sapiens, UniProt P78545 1-371); conditions: protein: recombinant; tags: N-terminal GST; dsDNA, one strand shown
T11 sequence: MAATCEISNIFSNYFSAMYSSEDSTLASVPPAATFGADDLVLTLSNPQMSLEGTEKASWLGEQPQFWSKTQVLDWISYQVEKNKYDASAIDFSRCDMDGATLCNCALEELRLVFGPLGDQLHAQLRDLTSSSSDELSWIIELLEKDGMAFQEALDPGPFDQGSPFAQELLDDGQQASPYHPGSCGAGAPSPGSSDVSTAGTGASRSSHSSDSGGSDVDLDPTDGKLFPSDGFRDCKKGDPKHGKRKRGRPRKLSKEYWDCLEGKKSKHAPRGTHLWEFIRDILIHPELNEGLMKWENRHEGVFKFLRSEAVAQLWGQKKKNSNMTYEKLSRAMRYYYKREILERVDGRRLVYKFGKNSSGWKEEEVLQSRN
In short: as §1

[18] = biological target: CRX (Homo sapiens, UniProt O43186 1-299); conditions: protein: recombinant; tags: N-terminal GST; dsDNA, one strand shown
In short: as §1

[19] = biological target: ETV1 (Homo sapiens, UniProt P50549 1-477); conditions: protein: recombinant; tags: N-terminal GST; dsDNA, one strand shown
In short: as §1

ELF4, sequence (Q99607 whole entry): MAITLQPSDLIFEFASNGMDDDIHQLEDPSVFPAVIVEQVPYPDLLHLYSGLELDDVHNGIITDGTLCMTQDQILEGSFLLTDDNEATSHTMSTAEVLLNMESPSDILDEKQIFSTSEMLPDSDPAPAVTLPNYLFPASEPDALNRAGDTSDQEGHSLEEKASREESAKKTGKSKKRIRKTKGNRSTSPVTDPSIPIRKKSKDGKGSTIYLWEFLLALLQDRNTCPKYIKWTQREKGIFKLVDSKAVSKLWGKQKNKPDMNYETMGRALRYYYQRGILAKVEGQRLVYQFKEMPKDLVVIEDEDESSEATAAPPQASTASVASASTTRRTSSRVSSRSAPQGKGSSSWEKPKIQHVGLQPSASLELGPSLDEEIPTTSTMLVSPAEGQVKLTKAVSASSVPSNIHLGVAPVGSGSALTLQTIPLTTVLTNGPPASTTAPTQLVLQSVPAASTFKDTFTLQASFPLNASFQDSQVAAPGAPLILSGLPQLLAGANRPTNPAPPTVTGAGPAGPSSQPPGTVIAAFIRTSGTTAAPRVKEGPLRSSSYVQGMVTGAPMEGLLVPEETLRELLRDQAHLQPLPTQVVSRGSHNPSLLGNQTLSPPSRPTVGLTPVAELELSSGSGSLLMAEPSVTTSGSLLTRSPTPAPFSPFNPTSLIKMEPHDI
ELF1, sequence (P32519 whole entry): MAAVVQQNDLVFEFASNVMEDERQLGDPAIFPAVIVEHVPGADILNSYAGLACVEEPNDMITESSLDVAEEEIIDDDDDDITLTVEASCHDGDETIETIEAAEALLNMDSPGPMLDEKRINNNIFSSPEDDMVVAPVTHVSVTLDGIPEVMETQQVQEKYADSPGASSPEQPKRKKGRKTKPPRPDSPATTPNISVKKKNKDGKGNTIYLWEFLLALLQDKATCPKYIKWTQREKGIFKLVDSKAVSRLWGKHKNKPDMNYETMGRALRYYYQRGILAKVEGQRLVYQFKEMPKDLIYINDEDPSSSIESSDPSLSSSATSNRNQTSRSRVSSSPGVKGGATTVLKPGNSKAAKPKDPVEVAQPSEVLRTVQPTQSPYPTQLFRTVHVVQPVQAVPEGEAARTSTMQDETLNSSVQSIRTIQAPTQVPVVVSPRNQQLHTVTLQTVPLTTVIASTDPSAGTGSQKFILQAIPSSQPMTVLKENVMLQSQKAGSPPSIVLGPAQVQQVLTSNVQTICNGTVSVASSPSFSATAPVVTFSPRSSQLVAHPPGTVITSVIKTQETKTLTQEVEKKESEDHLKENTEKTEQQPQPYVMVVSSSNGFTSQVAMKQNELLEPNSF
CRX, sequence (O43186 whole entry): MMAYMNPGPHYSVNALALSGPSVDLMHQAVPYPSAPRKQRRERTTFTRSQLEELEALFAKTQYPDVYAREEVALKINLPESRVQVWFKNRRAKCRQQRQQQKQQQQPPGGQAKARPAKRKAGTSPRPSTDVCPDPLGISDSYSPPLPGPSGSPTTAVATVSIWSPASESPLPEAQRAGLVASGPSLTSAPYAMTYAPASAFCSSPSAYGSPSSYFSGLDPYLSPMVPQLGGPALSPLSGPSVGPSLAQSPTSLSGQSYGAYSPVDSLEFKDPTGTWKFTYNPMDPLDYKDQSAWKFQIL
ETV1, sequence (P50549 whole entry): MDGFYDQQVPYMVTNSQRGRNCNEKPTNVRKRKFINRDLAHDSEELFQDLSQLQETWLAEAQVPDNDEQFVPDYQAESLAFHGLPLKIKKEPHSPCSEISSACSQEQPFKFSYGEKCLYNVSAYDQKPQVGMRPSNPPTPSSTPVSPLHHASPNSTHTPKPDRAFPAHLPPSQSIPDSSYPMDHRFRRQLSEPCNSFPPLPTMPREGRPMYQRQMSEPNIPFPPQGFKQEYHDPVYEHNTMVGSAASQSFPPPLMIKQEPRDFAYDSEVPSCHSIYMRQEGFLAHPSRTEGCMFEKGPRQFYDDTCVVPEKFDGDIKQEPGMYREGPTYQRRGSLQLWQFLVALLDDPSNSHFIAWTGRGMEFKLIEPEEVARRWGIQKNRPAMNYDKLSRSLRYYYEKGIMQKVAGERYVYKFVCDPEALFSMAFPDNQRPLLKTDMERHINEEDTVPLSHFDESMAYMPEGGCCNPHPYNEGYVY
SPIB, sequence (Q01892 whole entry): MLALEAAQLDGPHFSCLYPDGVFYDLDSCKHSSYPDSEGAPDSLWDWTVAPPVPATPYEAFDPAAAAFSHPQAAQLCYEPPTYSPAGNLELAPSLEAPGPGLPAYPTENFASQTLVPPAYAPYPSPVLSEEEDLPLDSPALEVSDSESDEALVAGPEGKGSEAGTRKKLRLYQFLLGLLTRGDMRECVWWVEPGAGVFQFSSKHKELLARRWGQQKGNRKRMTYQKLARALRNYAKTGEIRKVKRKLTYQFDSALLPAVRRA
ETV5, sequence (P41161 whole entry): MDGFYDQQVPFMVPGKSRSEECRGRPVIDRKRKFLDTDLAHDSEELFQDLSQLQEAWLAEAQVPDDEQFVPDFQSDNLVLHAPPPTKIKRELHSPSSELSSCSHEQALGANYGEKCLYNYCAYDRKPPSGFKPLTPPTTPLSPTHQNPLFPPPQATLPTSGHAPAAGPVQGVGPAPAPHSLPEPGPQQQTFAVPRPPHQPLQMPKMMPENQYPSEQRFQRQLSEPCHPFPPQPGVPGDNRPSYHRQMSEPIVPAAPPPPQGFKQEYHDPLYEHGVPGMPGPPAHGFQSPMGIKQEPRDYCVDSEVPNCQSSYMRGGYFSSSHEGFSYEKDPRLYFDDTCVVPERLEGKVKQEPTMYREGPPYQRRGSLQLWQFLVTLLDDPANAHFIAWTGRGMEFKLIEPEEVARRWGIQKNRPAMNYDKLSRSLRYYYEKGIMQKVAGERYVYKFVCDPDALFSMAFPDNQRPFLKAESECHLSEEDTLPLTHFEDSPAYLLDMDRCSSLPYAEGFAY
HSF1, sequence (Q00613 whole entry): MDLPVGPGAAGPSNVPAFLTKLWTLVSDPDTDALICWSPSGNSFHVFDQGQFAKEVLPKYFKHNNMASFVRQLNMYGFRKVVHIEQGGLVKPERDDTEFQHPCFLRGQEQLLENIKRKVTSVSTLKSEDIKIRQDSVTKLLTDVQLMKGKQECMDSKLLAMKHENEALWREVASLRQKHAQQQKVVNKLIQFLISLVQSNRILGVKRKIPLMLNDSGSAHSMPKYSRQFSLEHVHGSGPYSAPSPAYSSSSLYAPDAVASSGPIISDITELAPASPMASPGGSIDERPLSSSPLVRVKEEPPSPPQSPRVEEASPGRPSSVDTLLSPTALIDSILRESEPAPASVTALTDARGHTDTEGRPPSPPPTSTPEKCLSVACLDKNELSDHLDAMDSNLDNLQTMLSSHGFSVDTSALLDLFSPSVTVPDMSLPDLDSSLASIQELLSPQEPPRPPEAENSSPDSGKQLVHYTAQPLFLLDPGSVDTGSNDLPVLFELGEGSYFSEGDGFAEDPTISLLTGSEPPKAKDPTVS

In the case of TTCCGG, the binding signal [1] is reported as 5.8 fold enrichment (6-mer frequency, TF over GST control), the binding signal [2] is reported as 5.94 fold enrichment (6-mer frequency, TF over GST control) and the binding signal [3] is reported as 5.16 fold enrichment (6-mer frequency, TF over GST control). The binding signal [4] was 7.1 fold enrichment (6-mer frequency, TF over GST control), the binding signal [5] was 5.41 fold enrichment (6-mer frequency, TF over GST control) and the binding signal [6] was 5.96 fold enrichment (6-mer frequency, TF over GST control). The binding signal [7] was 5.73 fold enrichment (6-mer frequency, TF over GST control), the binding signal [8] was 5.9 fold enrichment (6-mer frequency, TF over GST control) and the binding signal [9] was 6.93 fold enrichment (6-mer frequency, TF over GST control). For the same sequence, the binding signal [10] was 8.68 fold enrichment (6-mer frequency, TF over GST control), the binding signal [11] was 6.4 fold enrichment (6-mer frequency, TF over GST control) and the binding signal [12] was 1.93 fold enrichment (6-mer frequency, TF over GST control). The binding signal [13] was 5.6 fold enrichment (6-mer frequency, TF over GST control), the binding signal [14] was 5.4 fold enrichment (6-mer frequency, TF over GST control) and the binding signal [15] was 4.67 fold enrichment (6-mer frequency, TF over GST control). For the same sequence, the binding signal [16] was 5.78 fold enrichment (6-mer frequency, TF over GST control), the binding signal [17] was 5.14 fold enrichment (6-mer frequency, TF over GST control) and the binding signal [18] was 1.33 fold enrichment (6-mer frequency, TF over GST control). The binding signal [19] was 6.12 fold enrichment (6-mer frequency, TF over GST control).
